Screens as filed in PubChem.
697 NFkB inh: inhibitors of the PMA/ionomycin-induced NF-kB reporter in 697 B cells; 697 B-cell NF-kB luciferase reporter, 16 h; inhibition, % at 4 µM; hit rate 0.33% among 330,000; AID 435022; in the data active = inhibition above about 35%
TMEM16A inh: inhibitors of mouse TMEM16A calcium-activated chloride channel; hit rate 1.2% among 310,000; HEK293 TMEM16A/YFP iodide influx fluorescence, ionomycin; Q8BHY3; normalized B-score (activity score, 25-100; higher = stronger inhibition) at 10 µM;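 active = ratio plate-corrected score three or more library SD toward inhibition, starting fluorescence score within five deviations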;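 note: score derived from kinetic fluorescence span divided by baseline fluorescence per well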
Target sequence (Q8BHY3 whole entry, looked up): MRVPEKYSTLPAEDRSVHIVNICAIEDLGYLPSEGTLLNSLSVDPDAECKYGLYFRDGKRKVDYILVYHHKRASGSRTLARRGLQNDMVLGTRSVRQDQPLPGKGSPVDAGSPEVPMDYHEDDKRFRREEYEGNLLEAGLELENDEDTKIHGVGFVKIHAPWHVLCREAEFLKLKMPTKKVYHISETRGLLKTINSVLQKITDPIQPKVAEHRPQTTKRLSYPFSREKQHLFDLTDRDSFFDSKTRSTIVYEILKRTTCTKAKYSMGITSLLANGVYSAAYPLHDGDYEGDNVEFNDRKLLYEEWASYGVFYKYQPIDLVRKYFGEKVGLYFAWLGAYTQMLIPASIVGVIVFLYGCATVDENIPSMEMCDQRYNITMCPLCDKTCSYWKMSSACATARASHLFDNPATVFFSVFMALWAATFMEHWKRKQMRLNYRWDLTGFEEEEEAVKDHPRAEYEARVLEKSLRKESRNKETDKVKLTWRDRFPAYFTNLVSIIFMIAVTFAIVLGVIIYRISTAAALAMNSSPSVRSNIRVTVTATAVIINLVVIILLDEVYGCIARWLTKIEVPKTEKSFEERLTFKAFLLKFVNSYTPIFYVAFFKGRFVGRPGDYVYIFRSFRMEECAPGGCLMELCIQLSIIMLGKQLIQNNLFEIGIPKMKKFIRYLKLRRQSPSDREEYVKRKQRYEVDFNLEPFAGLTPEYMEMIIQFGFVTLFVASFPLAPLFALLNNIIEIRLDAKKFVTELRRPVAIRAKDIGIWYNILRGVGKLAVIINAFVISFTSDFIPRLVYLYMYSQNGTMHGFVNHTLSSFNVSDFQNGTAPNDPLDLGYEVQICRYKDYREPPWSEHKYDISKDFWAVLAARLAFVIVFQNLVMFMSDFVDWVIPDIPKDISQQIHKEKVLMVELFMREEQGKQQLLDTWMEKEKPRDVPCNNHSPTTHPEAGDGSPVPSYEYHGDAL
KLF5 inhibitor: suppresses KLF5 promoter-driven expression; inhibition, % at 5 µM; DLD-1 KLF5 promoter-luciferase reporter, luminescence; hit rate 0.23% among 290,000;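 active = inhibition above a per-plate limit of that plate's mean compound inhibition plus 3 SD, cut at about 60% in these data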;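 note: higher means less KLF5 promoter-driven luciferase light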
ANO1 activ: activators or potentiators of mouse TMEM16A chloride channel; HEK293 TMEM16A/YFP-H148Q/I152L, iodide quench fluorescence; active compounds read low; B-score at 10 µM; Q8BHY3; AID 623877; hit rate 0.3% among 340,000;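 active = fluorescence-ratio B-score plate-corrected deviation score at least 3 library SD below zero, with starting fluorescence score within 5 deviations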;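 note: channel opened by trigger with iodide after compound preincubation; score built on the fluorescence ratio of max minus min over baseline; more negative score means more quench and so TMEM16A activation or potentiation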
aSyn 5UTR inh: 5' untranslated region of α-synuclein, MLPCN primary screen. inhibition, % (tested at 7.5 µM). AID 1813. alpha-synuclein 5'UTR reporter, inhibitor activity. hit rate 0.82% among 300,000; in the data active = inhibition above about 60%;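 note: H4 neuroglioblastoma cells stably carrying SNCA 5'UTR luciferase fusion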
Jurkat NFkB inh: lowers PMA/ionomycin-induced NF-kB signal in Jurkat cells; PMA/ionomycin-induced NF-kB luciferase reporter, luminescence; inhibition, % at 4 µM; hit rate 0.53% among 330,000; AID 435003; in the data active = inhibition above about 50%
Of the large screens only hits and unclear results are named; the others gave an inactive call. In the library only some 2.5% were active in any assay of this set; here they are far more common.

COc1ccc(Cl)cc1NC(=O)COC(=O)CNC(=O)c1ccc([N+](=O)[O-])c(C)c1	none
COc1ccc(C(=O)C2CCCN(C(=O)c3ccc4cc[nH]c4c3)C2)c(C)c1 (stereo unspecified)	ANO1 activ -13
Cn1cc(Br)c(C(=O)Nc2sc3c(c2C#N)CCC3)n1	none
CN(C)c1ccc(/C=N/Nc2nc3ccccc3o2)cc1	aSyn 5UTR inh 67
CCN1CCN(CCOc2ccc(Cl)cc2)CC1	none
CCn1c2ccccc2c2cc(CNCc3ccc(OC)cc3OC)ccc21	TMEM16A inh 100, aSyn 5UTR inh 63
Cc1cccc(NC(=O)c2cccc([N+](=O)[O-])c2O)c1C	none (no result: 697 NFkB inh, TMEM16A inh, KLF5 inhibitor, aSyn 5UTR inh, Jurkat NFkB inh)
O=[N+]([O-])c1ccc(Sc2ccccn2)nc1	none
O=C(NNC(=O)C(c1ccccc1)c1ccccc1)c1ccccn1	aSyn 5UTR inh 72
Oc1c(CNc2ccccc2)cc(COCc2ccccc2)c2cccnc12	none (no result: TMEM16A inh, KLF5 inhibitor, ANO1 activ, aSyn 5UTR inh)
C=CCc1c(C)nc(C)nc1N/N=C/c1ccccc1O	TMEM16A inh 25
CCOC(=O)C(Cc1c[nH]c2cc([N+](=O)[O-])ccc12)(NC(C)=O)C(=O)OCC	none (no result: 697 NFkB inh, TMEM16A inh, KLF5 inhibitor, aSyn 5UTR inh, Jurkat NFkB inh)
Oc1ccc(C23CC4CC(CC(C4)C2)C3)cc1O	none (no result: 697 NFkB inh, Jurkat NFkB inh)
c1ccc2c(c1)CCN2CCN1CCc2ccccc21	ANO1 activ -17
O=C(Nc1ccc(N2CCOCC2)cc1)c1cn2ccccc2n1	aSyn 5UTR inh 65
Cc1cc(SCC(=O)N/N=C/c2ccc(O)cc2O)c(C)cc1Br	aSyn 5UTR inh 78
O=C(Cn1nc(-c2ccccc2)oc1=O)OCC(=O)c1ccc(F)c(F)c1	none (no result: TMEM16A inh, KLF5 inhibitor, aSyn 5UTR inh)
COc1cc(CC(=O)OCC(=O)Nc2sccc2C(N)=O)cc(OC)c1OC	TMEM16A inh 100
CN1/C(=C\C(=O)Nc2cccnc2)c2ccccc2CC1(C)C	none
COc1cccc2c1OCC(C(=O)O)C2 (stereo unspecified)	none
CCN(C(=O)COC(=O)/C=C/c1cccc(Br)c1)C1CCS(=O)(=O)C1 (stereo unspecified)	none
CCCNC(=O)CCn1nc(-c2ccc(Cl)cc2)c2ccccc2c1=O	aSyn 5UTR inh 82
Cc1ccccc1C(=O)Nc1nc(=S)ss1	TMEM16A inh 100
Cc1nnn(-c2nonc2N)c1C(=O)N/N=C/c1ccccc1O	aSyn 5UTR inh 68
CCN(CC)S(=O)(=O)c1cccc(-c2nc3n(n2)Cc2ccccc2-3)c1	none
O=C(Nc1ccccc1Cc1ccccc1)c1ccccc1NS(=O)(=O)c1ccc(Cl)s1	TMEM16A inh 25
Cc1ccc([N+](=O)[O-])cc1N=C1C(=O)Nc2ccccc21	none
CCOC(=O)c1c(CSc2ccc(CC)cc2)oc2ccc(O)c(CN(C)C)c12	TMEM16A inh 100, aSyn 5UTR inh 66
CS(=O)(=O)N(CCc1ccccc1)CC(=O)Nc1ccc(OCc2ccccc2)cc1	ANO1 activ -20
COc1ccc(C(=O)CSc2ccc(-c3ccccc3)nn2)cc1	none
COc1ccc(-n2c(-c3ccc(F)cc3)cnc2SCC(=O)NCc2ccco2)cc1	none
CCOc1ccc2c(ccc(/C=C/c3cc(C)c4cccnc4c3O)[n+]2C)c1	none (no result: 697 NFkB inh, TMEM16A inh, KLF5 inhibitor, aSyn 5UTR inh, Jurkat NFkB inh)
C[C@]12c3[nH]c4ccccc4c3CCN1C(=O)C(CC(=O)NCCCn1ccnc1)C[C@@H]2C(=O)N1CCCCC1 (stereo partly specified)	none (no result: TMEM16A inh, KLF5 inhibitor, ANO1 activ, aSyn 5UTR inh)
O=C1C=C(/C=C/C2C=CC=CC2)C[C@@H](c2ccc(Cl)cc2)C1 (stereo partly specified)	ANO1 activ -9.8 (no result: TMEM16A inh, KLF5 inhibitor, aSyn 5UTR inh)
O=C(N/N=C/C=C/c1ccccc1)c1n[nH]c2c1CCC2	aSyn 5UTR inh 70
CC(C)Oc1ccc(C(=O)OCC(=O)NC2CCCCCC2)cc1	none (no result: TMEM16A inh, KLF5 inhibitor, aSyn 5UTR inh)
COc1ccc(OC)c(/C=N\NC(=O)CSc2nnc(CCCc3ccc(OC)c(C)c3)o2)c1	TMEM16A inh 100
O=C(O)C1CCC(C(=O)O)SS1 (stereo unspecified)	none (no result: 697 NFkB inh, TMEM16A inh, KLF5 inhibitor, aSyn 5UTR inh, Jurkat NFkB inh)
Fc1ccc(-n2nnc(-c3cnc4ccccc4c3)n2)cc1	aSyn 5UTR inh 94
